From PubChem
Compounds with a hit are over-represented: about 5% of the library has one in this group of screens.
Vaccinia Venus = vaccinia inhibition (Venus reporter) | 0.46% of 330,000 active | Vaccinia virus Venus reporter expression, fluorescence | Potency, µM (doses to about 36.5 µM), for inactives: at the highest dose activity change, negative = inhibition, most hits filed as inhibitors; calls by dose curve; tested in A549 cells; note: potency is the fitted concentration of half-maximal effect; nearly all actives have a fitted effect of over 30% in size
LmPK inh = LmPK (Leishmania mexicana) enzyme inhibition; Q27686; purified LmPK, Kinase-Glo ATP luminescence, 1 h; Potency, µM (top dose mostly 57.5 µM), without a hit: at the top dose activity change, negative = inhibition, actives largely listed as inhibitors; 0.37% of 290,000 active; AID 1721; note: potency is the fitted concentration of half-maximal effect
Target sequence (Q27686 whole entry, looked up): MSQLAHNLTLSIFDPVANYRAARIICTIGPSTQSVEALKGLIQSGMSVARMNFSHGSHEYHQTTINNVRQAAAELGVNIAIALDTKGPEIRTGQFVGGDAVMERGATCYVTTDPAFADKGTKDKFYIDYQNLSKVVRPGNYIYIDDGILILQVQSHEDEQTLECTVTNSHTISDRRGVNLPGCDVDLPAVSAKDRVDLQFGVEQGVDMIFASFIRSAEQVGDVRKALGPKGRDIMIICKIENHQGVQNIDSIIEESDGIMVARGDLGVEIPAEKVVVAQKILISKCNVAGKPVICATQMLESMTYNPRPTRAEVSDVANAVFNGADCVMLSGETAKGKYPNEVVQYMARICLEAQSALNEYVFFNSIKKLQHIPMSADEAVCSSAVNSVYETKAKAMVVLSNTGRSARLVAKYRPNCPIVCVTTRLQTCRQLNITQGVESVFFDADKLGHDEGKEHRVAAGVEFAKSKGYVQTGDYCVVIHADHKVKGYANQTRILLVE
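Purified LmPK (0.1 nM) converted ADP (0.1 mM) to ATP with PEP (0.5 mM) in imidazole buffer pH 7.2 with KCl and MgCl2, 1 h at room temperature. ATP was read by Kinase-Glo luminescence; data normalized to uninhibited and no-enzyme controls.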
HCMV inh = human cytomegalovirus inhibition | HFF cells, HCMV-luciferase reporter, 72 h; active compounds read low | activity change, negative = inhibition, % at 57.5 µM | 4.5% of 410,000 active; in the data active = activity change below about -60%; inconclusive = no clear call, values can overlap the other calls; inactive = above about -39%
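Human foreskin fibroblasts infected with luciferase-reporter HCMV at MOI 1 PFU/cell, compounds at two doses. Luciferase measured 72 h post infection; normalized to buffer-only basal and Salinomycin (10uM) controls.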
Vaccinia mCherry = inhibitors of vaccinia virus infection (mCherry reporter signal) | Potency, µM (titrated, usually from 36.5 µM), inactives show at the top dose activity change, negative = inhibition, actives largely listed as inhibitors | AID 720579 | Vaccinia virus mCherry reporter infection, fluorescence | 0.63% of 310,000 active; calls by dose curve; tested in A549 cells; note: potency is the fitted concentration of half-maximal effect; nearly all actives have a fitted effect of over 35% in size
Tb PYK inh = inhibitors of Trypanosoma brucei pyruvate kinase; Q57TT1; TbPYK enzyme, Kinase-Glo Plus ATP luminescence, 45 min; Potency, µM (titrated, usually from 76.8 µM), inactives show at the highest dose activity, negative = inhibition, usual class: inhibitors; 0.12% of 410,000 active; AID 624173; note: potency is the fitted concentration of half-maximal effect; nearly all actives have a fitted effect of over 50% in size
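Glycolytic pyruvate kinase of T. brucei was incubated with substrate, test compound and 130 uM ADP for 45 minutes at room temperature. Luminescent Kinase-Glo Plus signal was measured after 10 minutes.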
The depositor's hits bear a star; i = inactive; ? = inconclusive; . = not tested or not shown; [ ] = another dose, or the depositor's remark. Unless noted, calls come from the whole dose curve; as a rule, active = well fitted curve in the direction sought with a large enough effect; inconclusive = small, poorly fitted or top-dose-only effect, or another doubt; inactive = no such curve, though single readings can be large; an effect the other way counts as inactive or inconclusive. % is set by controls: 0 for no effect and ±100 for the full control effect.

SMILES	Vaccinia Venus	LmPK inh	HCMV inh	Vaccinia mCherry	Tb PYK inh
COc1ccc(OC)c(/C(C)=N/Nc2ccc(C(=O)O)cc2)c1	-10.3%	0.6%	-96.2*	-8.9%	-9.4%
Cn1cncc1C#Cc1ccc(N2C(c3ccsc3)=Cc3ccc(F)cc3C2c2c[nH]c3ccccc23)cc1 (stereo unspecified)	-10.3%	.	-3.6	25.9%	4.5%
Cc1ccc(NC2=C(Cl)C(=O)c3ccccc3C2=O)cc1	-1.2%	-10.6%	39.2	-18.9%	-5.7%
Cc1nc2ccccn2c1C(=O)NNS(=O)(=O)c1ccc(C(C)(C)C)cc1	-18.5%	0.0%	-63.5*	-7.7%	-17.0%
Cc1nc2ccccn2c1-c1ccnn1S(=O)(=O)c1ccc(F)cc1	.	4.4%	-94.3*	.	0.7%
C=C1CCC[C@]2(C)C[C@H]3OC(=O)C(CN(Cc4ccc(OC)c(OC)c4)CC(C)O)[C@H]3CC12 (stereo partly specified)	.	-1.1%	-99.1*	.	0.0%
O=Nc1c(-c2ccccc2)n(O)[n+]([O-])c1-c1ccccc1	11.2µM*	.	76.4	?	-15.6%
COC(=O)[C@]12CCCCC=C1N(Cc1ccc3c(c1)OCO3)C(=O)[C@H](CC(=O)N1CCCCC1)C2	-15.1%	.	-69.7*	7.8%	.
O=c1cc(-c2ccccc2)[nH]n1-c1nc2ccccc2[nH]1	-28.1%	-4.2%	-83.5*	-29.2%	-0.8%
O=c1cc(CN2CCN(c3ccccc3F)CC2)c2cc(O)c(-c3ccccc3)cc2o1	-2.4%	8.5%	-29.8	-17.4%	-5.4%
Cc1ccc(NS(=O)(=O)c2ccc(NC(=O)C3CC3)cc2)cc1C	-29.3%	4.4%	?	-17.3%	-0.1%
C[C@@H]1CCCCO[C@@H](CN(C)C(=O)Cc2ccccc2)[C@@H](C)CN([C@H](C)CO)C(=O)c2cc(N(C)C)ccc2O1	-15.3%	.	12.4	-13.3%	-4.7%
CN1C[C@@H]2[C@@H]3C(=O)N(Cc4ccccc4)C(=O)[C@@H]3[C@](Cc3ccccc3)(C1=O)N2C(=O)c1ccc(C(C)(C)C)cc1	?	.	-97.7*	?	-6.7%
C=CCNc1nc(NCc2ccc(NC(C)=O)cc2)c2sc(-c3ccccc3)cc2n1	15.8µM*	.	19.9	-4.8%	-3.4%
CN(C)C(=O)c1cccc(-c2cnc3c(NC=O)cc(-c4cccc(C(F)(F)F)c4)cn23)c1	?	.	?	?	-3.1%
COCc1cc(=O)[nH]c(Nc2nc3ccc(C)cc3o2)n1	?	-6.1%	-102.2*	.	-14.3%
COc1c(Cl)cnn(-c2ccccc2)c1=O	-12.2%	-0.1%	-29.1	i	-10.9%
CC(C)CN(C(=O)CN1CCOCC1)c1c(N)n(CC(C)C)c(=O)[nH]c1=O	0.3%	3.3%	-72.3*	-20.5%	0.8%
COc1cc(OC)cc(C(=O)NC(C(=O)NCc2ccccn2)C(C)C)c1 (stereo unspecified)	.	.	13.5	.	0.3%
Cc1ccc(CNC(=O)c2cccc3c2C(=O)c2ccc(N4CCOCC4)cc2S3(=O)=O)cc1	-9.3%	.	-13.7	i	-11.9%
CC1(NC(=O)Cc2ccc(Cl)c(Cl)c2)CCS(=O)(=O)C1 (stereo unspecified)	.	.	1.6	.	-4.2%
Cc1ccc(OCC(=O)NNc2c3ccccc3nc3ccccc23)cc1	?	-1.4%	-95.0*	-17.5%	-12.0%
CC1=Nc2cc(C(=O)NC3CCCC3)ccc2Sc2ccc(Cl)cc21	?	.	-72.0*	?	-2.9%
O=C(c1ccc2c(c1)OCO2)N1CCN(c2ccccn2)CC1	-14.0%	-0.2%	-4.0	-17.7%	-10.3%
O=C1CN(C(=O)Cn2ncc(Cl)c(Cl)c2=O)c2ccccc2N1	?	-3.9%	-94.9*	?	-6.7%
SMILES	Vaccinia Venus	LmPK inh	HCMV inh	Vaccinia mCherry	Tb PYK inh
CN(C)c1ccc(N/C=C/C(=O)c2ccco2)cc1	-7.3%	7.08µM*	50.5	-11.8%	?
COC(=O)c1ccc(NC(=S)N2CCN(Cc3ccccc3OC)CC2)cc1	.	2.6%	-79.7*	.	-4.5%
O=C(O)CCNc1ccc(NCCC(=O)O)c2c1C(=O)c1ccccc1C2=O	19.6%	?	-71.9*	-8.6%	?
COc1ccc(/C=N/Nc2ncc(-c3ccccc3)cn2)c(OC)c1	-11.4%	5.6%	?	i	0.2%
Cc1ccc(C)c(Nc2ccc3nonc3c2[N+](=O)[O-])c1	.	-0.6%	-87.2*	.	4.6%
O=C(OCC(=O)N1CCN(C(=O)c2ccco2)CC1)c1ccccc1O	6.4%	-2.3%	34.4	-3.5%	0.9%
CC(Oc1ccc(C(=O)c2ccc(F)cc2)cc1)C(=O)N1CCOCC1 (stereo unspecified)	-5.4%	.	-2.7	i	2.9%
O=C(CN1CCCCC1)N1c2ccccc2Oc2ccccc21	-11.6%	-3.2%	-3.2	.	6.7%
